Among the data in PubChem BioAssay (EPA / NIEHS) are AC50 and outcome values, retold here.

Where “and” joins values, the source holds several entries; their conditions need not be identical. Equal values may be shown once. Inconclusive results are not listed. Some compounds were tested as several samples or in several runs, with calls that do not always agree. Calls of active or inactive are those of the source. Rule for the calls, unless noted: active = hit-call score of the fitted dose curve at least 0.9, where 1 is the maximum; inactive = score below 0.9.

Experiment [1] deals with Retinoic acid receptor RXR-alpha (Homo sapiens) (UniProt P19793). The experiment is described as follows: OT_NURR1_NURR1RXRa_1440: Odyssey Thera (OT) 24-hour HEK293T Protein Complementation Assay for Nurr1/retinoid X receptor (RXR) (AID 2283386; active = hit-call score of the fitted dose curve at least 0.9, where 1 is the maximum). In short, it runs like this: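 Fluorescence PCA read-out; HEK293T; 24 h post-dose; bait/prey fused to reporter fragments; gain-of-signal fit vs DMSO negative control.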
Retinoic acid receptor RXR-alpha (Homo sapiens), sequence (P19793 whole entry, looked up, the tested form may be a part): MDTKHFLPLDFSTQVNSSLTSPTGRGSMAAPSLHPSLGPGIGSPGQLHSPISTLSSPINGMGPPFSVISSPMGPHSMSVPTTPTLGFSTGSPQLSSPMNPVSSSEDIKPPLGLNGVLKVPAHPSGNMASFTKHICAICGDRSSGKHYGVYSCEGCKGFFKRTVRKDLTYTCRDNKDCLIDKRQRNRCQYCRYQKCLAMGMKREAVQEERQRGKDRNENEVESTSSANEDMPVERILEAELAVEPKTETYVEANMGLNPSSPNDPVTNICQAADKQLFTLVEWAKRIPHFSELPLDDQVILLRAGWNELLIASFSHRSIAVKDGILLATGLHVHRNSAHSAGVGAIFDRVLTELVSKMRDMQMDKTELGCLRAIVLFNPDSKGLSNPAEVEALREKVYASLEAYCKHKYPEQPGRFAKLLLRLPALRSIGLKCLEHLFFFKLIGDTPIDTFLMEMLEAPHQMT

The target in experiment [2] is Peroxisome proliferator-activated receptor gamma (Homo sapiens) (UniProt P37231). Kind of experiment: OT_PPARg_PPARgSRC1_0480: Odyssey Thera (OT) 8-hour Protein-Complementation Assay for Peroxisome Proliferator-activated Receptor Gamma / SRC-1 Co-activator (AID 2283387; active = hit-call score of the fitted dose curve at least 0.9, where 1 is the maximum;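 note: nuclear to cytoplasmic split Venus YFP fluorescence ratio reporting PPARg SRC-1 interaction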). In outline:
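Protein-fragment complementation in HEK293T: Venus YFP halves (residues 1-158, 159-239, mutated to IFP1/IFP2) fused to PPARg/SRC-1. 8 h exposure; N/C ratio at 488 nm; DMSO negative control.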

Experiment [3] has the same target. Kind of experiment: OT_PPARg_PPARgSRC1_1440: Odyssey Thera (OT) 24-hour Protein-Complementation Assay for Peroxisome Proliferator-activated Receptor Gamma/ SRC-1 Co-activator (AID 2283388; active = hit-call score of the fitted dose curve at least 0.9, where 1 is the maximum;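 note: nuclear to cytoplasmic ratio of reconstituted Venus YFP fluorescence in fixed imaged cells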). In outline: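 Protein-fragment complementation between PPARg and coactivator SRC-1 was measured by fluorescence imaging in transiently transfected HEK293T cells after 24 h treatment. Signal was quantified as N/C ratio in the 488 nm channel, with DMSO as negative control.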

Experiment [4] is described as follows: CEETOX_H295R_OHPREG: CeeTox H295R High-throughput Steroidogenesis Assay for OH-Pregnenolone (OHPREG) (AID 2283434). Particulars: actives raise or lower the signal. In short, it runs like this: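 Secreted 17alpha-hydroxypregnenolone measured by HPLC-MS/MS after liquid-liquid extraction. Human adrenal H295R cells received 48 h forskolin (10 uM) stimulation before 48 h chemical exposure at 0.1% final DMSO; MTT viability in same wells; bidirectional fit against DMSO.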

The nature of experiment [5]: CEETOX_H295R_PROG: CeeTox H295R High-throughput Steroidogenesis Assay for Progesterone (PROG) (AID 2283442). Particulars: actives raise or lower the signal. In short, it runs like this:
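Steps: seed H295R cells and let them adhere overnight; prime 48 h with 10 uM forskolin; dose with compound in DMSO at 0.1% final for 48 h; extract medium steroids with MTBE; measure progesterone by LC-MS/MS. MTT viability was run in the same wells.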

Read-out in experiment [6]: Tumor necrosis factor receptor superfamily member 6 (Homo sapiens) (UniProt P25445)
The experiment is described as follows: LTEA_HepaRG_FAS: Life Technologies and Expression Analysis (LTEA) Assay for Fas cell surface death receptor (FAS) using HepaRG (AID 2283447). Particulars: mRNA level, 48 h; actives raise or lower the signal. In short, it runs like this: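 FAS transcript level was measured by TaqMan qRT-PCR against three housekeeping genes after 48 h chemical exposure. Cells were HepaRG, 0.5% DMSO vehicle, with a top concentration of 100 uM and half-log dilutions over eight points, in duplicate.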

Read-out in experiment [7]: Fatty acid synthase (Homo sapiens) (UniProt P49327)
The experiment is described as follows: LTEA_HepaRG_FASN: Life Technologies and Expression Analysis (LTEA) Assay for Fatty Acid Synthase (FASN) using HepaRG (AID 2283448).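 For AC50: differentiated human HepaRG liver cells in serum-free induction medium.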 Conditions: mRNA level, 48 h; actives raise or lower the signal. In short, it runs like this:
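HepaRG, 48 h exposure, 8-pt half-log series top 100 uM, 0.5% DMSO vehicle, duplicates. Readout: FASN transcript by Fluidigm qRT-PCR; housekeeping-normalized; bidirectional curve fit vs DMSO baseline.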

Read-out in experiment [8]: Cyclin D2 (CCND2), CCND2 (gene 894)
The experiment is described as follows: LTEA_HepaRG_CCND2: Life Technologies and Expression Analysis (LTEA) Assay for Cyclin D2 (CCND2) using HepaRG (AID 2283449). Conditions: mRNA level, 48 h; actives raise or lower the signal. In short, it runs like this: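 CCND2 transcript levels, quantified by qRT-PCR and normalised to three housekeeping genes, were fitted bidirectionally against 0.5% DMSO. HepaRG cultures were dosed 48 h in duplicate with an 8-point half-log series up to 100 uM.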

Read-out in experiment [9]: Cyclin Dependent Kinase Inhibitor 1A (CDKN1A), CDKN1A (gene 1026)
The experiment is described as follows: LTEA_HepaRG_CDKN1A: Life Technologies and Expression Analysis (LTEA) Assay for Cyclin Dependent Kinase Inhibitor 1A (CDKN1A) using HepaRG (AID 2283450). Particulars: mRNA level, 48 h; actives raise or lower the signal. In outline:
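Read-out is CDKN1A mRNA by TaqMan qRT-PCR, normalized to three housekeeping genes and fitted in both directions against the DMSO baseline. Human HepaRG cells were treated 48 h with test chemicals up to 100 uM in half-log steps, 0.5% DMSO.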

Read-out in experiment [10]: Cyclin D1 (CCND1), CCND1 (gene 595)
The experiment is described as follows: LTEA_HepaRG_CCND1: Life Technologies and Expression Analysis (LTEA) Assay for Cyclin D1 (CCND1) using HepaRG (AID 2283451).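 For AC50: differentiated human HepaRG liver cells in serum-free induction medium; TaqMan qRT-PCR transcript level normalised to ACTB GAPDH and POLR2A housekeeping genes.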 Conditions: mRNA level, 48 h; actives raise or lower the signal. In short, it runs like this: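 HepaRG plated 48 h, medium switched to serum-free induction medium, chemicals added in duplicate (top 100 uM, half-log steps, 0.5% DMSO) for 48 h, cells lysed, RNA measured by TaqMan qRT-PCR.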

Read-out in experiment [11]: catalase (CAT), CAT (gene 847)
The experiment is described as follows: LTEA_HepaRG_CAT: Life Technologies and Expression Analysis (LTEA) Assay for catalase (CAT) using HepaRG (AID 2283452).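 For AC50: TaqMan qRT-PCR signal normalized to ACTB GAPDH and POLR2A housekeeping genes.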 Conditions: mRNA level, 48 h; actives raise or lower the signal. In outline: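 Expression of CAT was quantified by TaqMan qRT-PCR with ACTB/GAPDH/POLR2A normalization after 48 h chemical exposure of HepaRG. Eight-point half-log series, top 100 uM, in 0.5% DMSO; gain or loss fitted against vehicle.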

Read-out in experiment [12]: flavin-containing dimethylaniline monooxygenases 3 (FMO3), FMO3 (gene 2328)
Kind of experiment: LTEA_HepaRG_FMO3: Life Technologies and Expression Analysis (LTEA) Assay for flavin-containing dimethylaniline monooxygenases 3 (FMO3) using HepaRG (AID 2283453).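 For AC50: differentiated human HepaRG liver cells in serum-free induction medium; FMO3 transcript by TaqMan qRT-PCR normalized to ACTB GAPDH and POLR2A.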 Conditions: mRNA level, 48 h; actives raise or lower the signal. In short, it runs like this:
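Eight-point concentration-response in serum-free HepaRG cultures (top 100 uM, 0.5% DMSO, 48 h). Read-out: FMO3 mRNA level normalized to three endogenous control genes, fitted bidirectionally versus vehicle.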

Read-out in experiment [13]: Cytochrome P450 (CYP1A1), CYP1A1 (gene 1543)
Kind of experiment: LTEA_HepaRG_CYP1A1: Life Technologies and Expression Analysis (LTEA) Assay for Cytochrome P450 (CYP1A1) using HepaRG (AID 2283454). Particulars: mRNA level, 48 h; actives raise or lower the signal. In outline: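 HepaRG, 48 h post-plating switched to serum-free induction medium; 8-pt conc-response (top 100 uM, half-log, 0.5% DMSO), duplicates, 48 h. Lysis in RLT, TaqMan qRT-PCR for CYP1A1; gain or loss vs DMSO.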

Read-out in experiment [14]: CFLAR gene, CFLAR (gene 8837)
Kind of experiment: LTEA_HepaRG_CFLAR: Life Technologies and Expression Analysis (LTEA) Assay for CFLAR gene using HepaRG (AID 2283455). Conditions: mRNA level, 48 h; actives raise or lower the signal. In outline:
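Transcript level by qRT-PCR (normalized to ACTB, GAPDH and POLR2A) after 48 h chemical exposure of HepaRG cells, top concentration 100 uM with half-log steps, 0.5% DMSO vehicle, duplicates; fitted bidirectionally against DMSO baseline.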

The nature of experiment [15]: CEETOX_H295R_11DCORT: CeeTox H295R High-throughput Steroidogenesis Assay for 11-Deoxycortisol (11DCORT) (AID 2283432).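 Note: 11-deoxycortisol secreted into the medium measured by LC-MS/MS.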 Particulars: actives raise or lower the signal. In outline:
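Adrenal carcinoma line H295R, run per OECD 456 with minor changes, was forskolin-stimulated (10 uM, 48 h) before a 48 h chemical exposure at 0.1% DMSO. Secreted 11-deoxycortisol was quantified by HPLC-MS/MS.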

Experiment [16] is described as follows: CEETOX_H295R_ANDR: CeeTox H295R High-throughput Steroidogenesis Assay for Androstenedione (ANDR) (AID 2283436). Conditions: actives raise or lower the signal. In outline:
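Medium from 48 h chemical-treated H295R adrenal cells was extracted with MTBE and androstenedione measured by LC-MS/MS. Activity was fit in both directions relative to DMSO. Cytotoxic concentrations were re-tested after dilution until MTT viability reached ≥70%.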

Experiment [17] in a line: CEETOX_H295R_CORTIC: CeeTox H295R High-throughput Steroidogenesis Assay for Corticosterone (CORTIC) (AID 2283437). Conditions: actives raise or lower the signal. In outline: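 Medium corticosterone was quantified by tandem mass spectrometry following 48 hours of chemical exposure (0.1% DMSO) in human H295R cells previously stimulated 48 hours with 10 uM forskolin. Viability checked by MTT; chemicals diluted and retested when viability fell below 70%.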

Experiment [18] is described as follows: CEETOX_H295R_CORTISOL: CeeTox H295R High-throughput Steroidogenesis Assay for Cortisol (AID 2283438).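 Note: cortisol secreted into medium quantified by LC-MS/MS.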 Conditions: actives raise or lower the signal. In outline: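 Read-out: cortisol in culture medium by reverse-phase C18 HPLC with ESI-positive tandem MS, after MTBE liquid-liquid extraction. Cells: human adrenal H295R, forskolin-primed (10 uM, 48 h) before 48 h chemical exposure in 0.1% DMSO.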

Experiment [19] in a line: CEETOX_H295R_DOC: CeeTox H295R High-throughput Steroidogenesis Assay for DOC (AID 2283439). Particulars: actives raise or lower the signal. In outline:
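Human adrenocortical H295R cells, passages up to 10, received 10 uM forskolin for 48 h before chemical addition. After another 48 h exposure in 0.1% DMSO, secreted DOC was measured by LC-MS/MS, with gain or loss fitted against DMSO controls.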

Experiment [20] in a line: CEETOX_H295R_ESTRADIOL: CeeTox H295R High-throughput Steroidogenesis Assay for Estradiol (AID 2283440).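 Note: estradiol secreted into medium quantified by LC-MS/MS after dansyl derivatisation.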 Particulars: actives raise or lower the signal. In short, it runs like this: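 Estradiol secreted into the medium was measured by tandem mass spectrometry after liquid-liquid extraction and dansylation. Human H295R cells had been forskolin-primed (10 uM, 48 h) before a 48 h chemical exposure with 0.1% DMSO.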

Fatty acid synthase (Homo sapiens), sequence (P49327 whole entry, looked up): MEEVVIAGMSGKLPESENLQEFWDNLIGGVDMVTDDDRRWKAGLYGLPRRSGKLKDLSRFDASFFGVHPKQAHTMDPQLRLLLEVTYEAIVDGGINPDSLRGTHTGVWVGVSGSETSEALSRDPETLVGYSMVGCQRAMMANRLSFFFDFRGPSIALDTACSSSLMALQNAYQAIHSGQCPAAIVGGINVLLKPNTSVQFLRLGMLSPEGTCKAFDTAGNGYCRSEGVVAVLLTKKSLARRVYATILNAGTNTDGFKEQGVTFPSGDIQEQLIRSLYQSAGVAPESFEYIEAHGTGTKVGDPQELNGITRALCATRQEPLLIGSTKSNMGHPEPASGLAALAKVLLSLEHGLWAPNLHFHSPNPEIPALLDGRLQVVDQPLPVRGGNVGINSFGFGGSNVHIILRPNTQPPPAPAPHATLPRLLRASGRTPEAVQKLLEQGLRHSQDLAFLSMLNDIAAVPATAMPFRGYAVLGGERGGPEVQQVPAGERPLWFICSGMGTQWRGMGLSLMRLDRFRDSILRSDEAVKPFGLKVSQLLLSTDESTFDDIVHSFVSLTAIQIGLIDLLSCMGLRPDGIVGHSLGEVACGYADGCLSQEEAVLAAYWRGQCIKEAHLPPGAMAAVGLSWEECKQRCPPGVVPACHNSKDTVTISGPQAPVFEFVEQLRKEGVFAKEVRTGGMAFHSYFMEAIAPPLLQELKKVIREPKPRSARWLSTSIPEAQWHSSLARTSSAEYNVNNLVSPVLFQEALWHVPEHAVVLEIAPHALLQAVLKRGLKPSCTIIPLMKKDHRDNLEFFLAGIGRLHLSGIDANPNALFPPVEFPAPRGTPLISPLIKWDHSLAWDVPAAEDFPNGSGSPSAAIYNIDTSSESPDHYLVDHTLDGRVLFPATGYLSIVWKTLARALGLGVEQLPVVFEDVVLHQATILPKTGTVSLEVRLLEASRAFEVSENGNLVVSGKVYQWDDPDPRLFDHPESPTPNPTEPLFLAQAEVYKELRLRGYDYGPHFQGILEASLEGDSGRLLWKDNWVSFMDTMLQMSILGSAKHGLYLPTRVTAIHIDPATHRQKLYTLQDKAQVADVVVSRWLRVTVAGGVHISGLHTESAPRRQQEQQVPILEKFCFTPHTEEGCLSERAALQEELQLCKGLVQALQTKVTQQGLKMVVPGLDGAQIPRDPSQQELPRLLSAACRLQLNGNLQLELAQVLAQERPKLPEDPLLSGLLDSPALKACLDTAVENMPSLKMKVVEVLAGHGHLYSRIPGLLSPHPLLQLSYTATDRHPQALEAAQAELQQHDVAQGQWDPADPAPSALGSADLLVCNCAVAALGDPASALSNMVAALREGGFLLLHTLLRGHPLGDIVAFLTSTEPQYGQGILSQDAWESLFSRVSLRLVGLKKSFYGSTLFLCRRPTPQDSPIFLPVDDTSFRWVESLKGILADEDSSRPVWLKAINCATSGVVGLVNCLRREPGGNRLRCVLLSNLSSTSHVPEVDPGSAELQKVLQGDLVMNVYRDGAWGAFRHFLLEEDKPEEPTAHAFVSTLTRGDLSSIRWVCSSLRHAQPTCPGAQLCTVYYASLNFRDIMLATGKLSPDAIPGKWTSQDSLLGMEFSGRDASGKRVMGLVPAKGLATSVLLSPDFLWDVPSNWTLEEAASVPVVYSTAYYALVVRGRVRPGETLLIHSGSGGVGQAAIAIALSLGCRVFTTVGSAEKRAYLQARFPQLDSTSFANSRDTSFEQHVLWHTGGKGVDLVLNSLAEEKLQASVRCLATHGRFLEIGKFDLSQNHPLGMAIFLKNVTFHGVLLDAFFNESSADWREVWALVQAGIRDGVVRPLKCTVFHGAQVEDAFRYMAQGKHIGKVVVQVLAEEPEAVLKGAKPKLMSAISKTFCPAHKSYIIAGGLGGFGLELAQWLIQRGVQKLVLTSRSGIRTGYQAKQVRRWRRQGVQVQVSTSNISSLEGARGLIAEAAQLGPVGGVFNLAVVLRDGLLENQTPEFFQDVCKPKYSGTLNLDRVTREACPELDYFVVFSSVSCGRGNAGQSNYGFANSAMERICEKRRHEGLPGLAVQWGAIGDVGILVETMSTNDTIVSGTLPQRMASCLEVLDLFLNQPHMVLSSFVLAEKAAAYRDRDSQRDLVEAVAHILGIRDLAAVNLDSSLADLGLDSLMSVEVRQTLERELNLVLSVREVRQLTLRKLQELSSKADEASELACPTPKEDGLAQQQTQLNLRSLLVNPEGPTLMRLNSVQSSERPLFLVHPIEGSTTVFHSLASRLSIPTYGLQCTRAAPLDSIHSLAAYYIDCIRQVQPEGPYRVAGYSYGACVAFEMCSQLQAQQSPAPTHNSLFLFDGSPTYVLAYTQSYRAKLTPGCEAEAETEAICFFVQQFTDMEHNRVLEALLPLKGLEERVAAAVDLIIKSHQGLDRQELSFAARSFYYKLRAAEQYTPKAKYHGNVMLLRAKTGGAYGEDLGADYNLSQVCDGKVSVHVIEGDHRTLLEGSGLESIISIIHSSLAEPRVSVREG
Peroxisome proliferator-activated receptor gamma (Homo sapiens), sequence (P37231 whole entry, looked up, the tested form may be a part): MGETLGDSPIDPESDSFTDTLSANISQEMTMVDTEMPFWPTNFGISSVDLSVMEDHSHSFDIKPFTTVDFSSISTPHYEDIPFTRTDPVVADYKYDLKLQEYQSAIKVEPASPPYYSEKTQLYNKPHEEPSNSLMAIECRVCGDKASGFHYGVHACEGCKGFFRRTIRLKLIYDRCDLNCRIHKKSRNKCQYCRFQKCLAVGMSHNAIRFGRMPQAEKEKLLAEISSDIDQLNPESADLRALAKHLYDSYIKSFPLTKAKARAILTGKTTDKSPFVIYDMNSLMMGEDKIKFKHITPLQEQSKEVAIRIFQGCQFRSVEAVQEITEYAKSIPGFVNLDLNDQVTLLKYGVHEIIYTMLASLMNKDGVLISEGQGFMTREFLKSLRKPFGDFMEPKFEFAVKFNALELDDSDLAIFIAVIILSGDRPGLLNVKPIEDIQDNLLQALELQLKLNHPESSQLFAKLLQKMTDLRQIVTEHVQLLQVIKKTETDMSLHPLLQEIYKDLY

For orientation: AC50 means the concentration at which the activity in the assay is half-maximal. Take `COc1cc(-c2ccc(N)c(OC)c2)ccc1N`: the concentration at half-maximal activity (AC50) in experiment [1] is 67.1 µM (active) and 41.3 µM (active) and 50 µM (active); in experiment [4] it was 82.6 µM (active); in [5], 35.4 µM (active); in experiment [7], 55.6 µM (active); in experiment [10], 32.7 µM (active); in experiment [12], 72.6 µM (active). Besides, in experiment [13], the AC50 is 20.6 µM (active) and 24.2 µM (active). Moreover, the call in experiment [1], in [2], in experiment [3], in experiment [4], in experiment [5] and in experiment [6] was inactive. In addition, the call in experiment [7], in [8], in experiment [9], in [10], in experiment [11] and in [12] was inactive. Moreover, the call in experiment [14] was inactive.

Consider `COc1ccc(C=O)cc1OC`, for which the compound was called inactive in experiment [1], in experiment [2] and in [3].

For `CC(C#N)CCC#N` (stereo not drawn), the compound was classed as inactive in experiment [1], in [2] and in experiment [3].

On to `BrCCBr`, for which the compound was classed as inactive in experiment [1], in experiment [2] and in experiment [3].

For the compound `CCOP(=S)(OCC)Oc1nc(Cl)c(Cl)cc1Cl`, the AC50 in experiment [1] was 85.3 µM (active); in experiment [15] it was 94.9 µM (active); in experiment [4] it was 80.5 µM (active); in experiment [16], 60.7 µM (active); in experiment [18], 81.6 µM (active); in experiment [5], 39.3 µM (active). For the same compound, in experiment [13], the AC50 is 34.4 µM (active). Further, the outcome in experiment [1], in experiment [2], in experiment [3], in experiment [17], in [19] and in experiment [20] was inactive. For the same compound, the compound was classed as inactive in experiment [6], in experiment [7], in experiment [9], in [10], in experiment [11] and in [12]. In experiment [14], the compound was classed as inactive.

Consider `C=CCc1ccc(OC)cc1`, for which the compound was classed as inactive in [1], in [2] and in [3].

Take `C[C@]12CCC(=O)C[C@@H]1CC[C@@H]1[C@@H]2CC[C@]2(C)[C@@H](O)CC[C@@H]12`: the concentration at half-maximal activity (AC50) in experiment [1] is 40.3 µM (active); in experiment [4], 0.0791 µM (active); in experiment [5] it was 1.08 µM (active); in experiment [13], 35.7 µM (active). Further, the compound was classed as inactive in [1], in experiment [2], in [3], in [6], in experiment [7] and in experiment [8]. Besides, the compound was called inactive in experiment [9], in experiment [10], in experiment [11], in experiment [12] and in experiment [14].

In the case of `C=C(C)C#N`, the compound was called inactive in experiment [1].

On to `CC(=O)[O][Hg][c]1ccccc1`, for which the AC50 in experiment [1] was 0.266 µM (active); in experiment [7] it was 2.25 µM (active); in [9], 0.174 µM (active); in [10], 3.75 µM (active); in [11] it was 13.3 µM (active); in [12] it was 16.9 µM (active). Further, the AC50 in experiment [14] is 16.8 µM (active). The call in experiment [2], in [3] and in experiment [13] was inactive.
